Values joined by “and” are separate entries in the source; they are usually repeats but may differ in a detail not shown here. Equal entries are not always repeated. More than one record can exist for a structure, and the calls need not agree. Active and inactive are the calls of the source. Unless noted, the call rests on the fitted dose curve; in most records, active means well fitted curve in the direction sought with a large enough effect in the repeat runs; inconclusive means weak or mixed curves; inactive means no such curve, though single readings can be large; an effect the other way counts as inactive or inconclusive.
Key:
[1] = qHTS assay to identify small molecule antagonists of the glucocorticoid receptor (GR) signaling pathway - cell viability counter screen (AID 720693); further: nearly all actives have a fitted effect of over 55% in size; further: potency means the concentration at half of the fitted maximal effect
[2] = qHTS assay for identifying genotoxic compounds that show differential cytotoxicity against isogenic chicken DT40 cell lines with known DNA damage response pathways - wild type cell line (AID 743012); further: nearly all actives have a fitted effect of over 60% in size; further: potency means the concentration at half of the fitted maximal effect
How it was run: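 Quantitative HTS on parental DT40 cells: 40 h compound treatment at 37 C/5% CO2, with viability then determined by CellTiter-Glo luminescence. Values serve as the DNA repair-proficient reference for differential cytotoxicity.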

[3] = qHTS assay for identifying genotoxic compounds that show differential cytotoxicity against isogenic chicken DT40 cell lines with known DNA damage response pathways - Rev3 mutant cell line (AID 743014); further: nearly all actives have a fitted effect of over 55% in size; further: potency means the concentration at half of the fitted maximal effect
[4] = qHTS assay for identifying genotoxic compounds that show differential cytotoxicity against isogenic chicken DT40 cell lines with known DNA damage response pathways - Rad54/Ku70 mutant cell line (AID 743015); further: nearly all actives have a fitted effect of over 60% in size; further: potency means the concentration at half of the fitted maximal effect
[5] = qHTS assay to identify small molecule antagonists of the androgen receptor (AR) signaling pathway - cell viability counter screen (AID 743033; further: nearly all actives have a fitted effect of over 45% in size; further: potency means the concentration at half of the fitted maximal effect)
[6] = molecular target: Androgen receptor (Homo sapiens) (UniProt P10275); experiment: qHTS assay to identify small molecule agonists of the androgen receptor (AR) signaling pathway using the MDA cell line (AID 743040; further: on the % scale 0 is the no-effect control and ±100 the full control effect; nearly all actives have a fitted effect of over 20% in size)
How it was run: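 After a 5 h incubation at 37C and 0% CO2, MDA-kb2 reporter cells were dosed with compounds in DMSO and kept 16 h under the same conditions. Luciferase activity was then read as luminescence with ONE-Glo.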

[7] = molecular target: Androgen receptor (Homo sapiens) (UniProt P10275); experiment: qHTS assay to identify small molecule antagonists of the androgen receptor (AR) signaling pathway using the MDA cell line (AID 743042; further: potency means the concentration at half of the fitted maximal effect; nearly all actives have a fitted effect of over 55% in size)
How it was run: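 Antagonist mode: compounds plus R1881 agonist added to MDA-kb2 AR-luc cells, incubated 16 h at 37C. Luciferase reporter luminescence quantified, with multiplexed CellTiter-Fluor readout for cell viability.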

[8] = qHTS assay to identify small molecule antagonists of the thyroid receptor (TR) signaling pathway - cell viability counter screen (AID 743064); further: nearly all actives have a fitted effect of over 50% in size; further: potency means the concentration at half of the fitted maximal effect
How it was run: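 CellTiter-Fluor readout, 30 min at 37 °C/5% CO2, following 23.5 h incubation of GH3.TRE-Luc cells with test compound and 1 nM T3 (final).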

[9] = qHTS assay to identify small molecule antagonists of the thyroid receptor (TR) signaling pathway (AID 743065); further: nearly all actives have a fitted effect of over 55% in size; further: potency means the concentration at half of the fitted maximal effect
How it was run: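 Antagonism measured as loss of luciferase signal in GH3 cells stably carrying a TRE-luciferase reporter, co-treated with compound and T3 (1 nM final) for 23.5 h at 37 C. Viability was read in the same well by CellTiter-Fluor.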

[10] = molecular target: Estrogen receptor (Homo sapiens) (UniProt P03372); experiment: qHTS assay to identify small molecule agonists of the estrogen receptor alpha (ER-alpha) signaling pathway (AID 743075; calls by dose curve; further: potency means the concentration at half of the fitted maximal effect; on activation: on the % scale 0 is the no-effect control and ±100 the full control effect); conditions: HEK293 ER-alpha-UAS-bla, beta-lactamase FRET ratio, 18 h; activation: at 70.1 µM (top of the series)
[11] = qHTS assay to identify small molecule antagonists of the estrogen receptor alpha (ER-alpha) signaling pathway using the BG1 cell line - cell viability counter screen (AID 743081);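 further: compound given together with 17beta-estradiol as the ER stimulus; nearly all actives have a fitted effect of over 45% in size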; further: potency means the concentration at half of the fitted maximal effect
[12] = molecular target: Aromatase (Homo sapiens) (UniProt P11511); experiment: qHTS assay to identify aromatase inhibitors (AID 743083); further: nearly all actives have a fitted effect of over 55% in size; further: potency means the concentration at half of the fitted maximal effect
[13] = qHTS assay to identify small molecule antagonists of the androgen receptor (AR) signaling pathway using the MDA cell line - cell viability counter screen (AID 743041; further: nearly all actives have a fitted effect of over 45% in size; further: potency means the concentration at half of the fitted maximal effect)
How it was run: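 R1881-driven MDA-kb2 AR-luc cells, 3,000/well, were dosed with library compounds for 16 h; cell health came from CellTiter-Fluor fluorescence in the reporter wells.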

[14] = test system: thyroid hormone receptor (rat, GH3 cells); experiment: qHTS assay to identify small molecule agonists of the thyroid receptor (TR) signaling pathway (AID 743066; calls by dose curve; further: on the % scale 0 is the no-effect control and ±100 the full control effect)
[15] = molecular target: Estrogen receptor (Homo sapiens) (UniProt P03372); experiment: qHTS assay to identify small molecule antagonists of the estrogen receptor alpha (ER-alpha) signaling pathway (AID 743069; active means well fitted curve in the direction sought with a large enough effect in the signal ratio in the repeat runs, not every such curve was filed as active; inconclusive means weak or mixed curves, or effect the other way; inactive means no such curve, though single readings can be large or run the other way; the % refers to the signal ratio; further: potency means the concentration at half of the fitted maximal effect)
How it was run: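 Compound effects are measured against 17beta-estradiol stimulation in HEK293 cells with a UAS-controlled beta-lactamase reporter for ER-alpha. Exposure lasts 18 hr at 37C; LiveBLAzer B/G FRET substrate follows for 2 hr at room temperature.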

[16] = qHTS assay to identify small molecule antagonists of the estrogen receptor alpha (ER-alpha) signaling pathway - cell viability counter screen (AID 743074; calls by dose curve;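 further: HEK293 cells carrying ER-alpha-UAS-bla reporter stimulated with 17beta-estradiol; nearly all actives have a fitted effect of over 45% in size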; further: potency means the concentration at half of the fitted maximal effect)
[17] = molecular target: Estrogen receptor (Homo sapiens) (UniProt P03372); experiment: qHTS assay to identify small molecule agonists of the estrogen receptor alpha (ER-alpha) signaling pathway using the BG1 cell line (AID 743079); conditions: BG1Luc4E2 cells, ERE-luciferase agonist, 22 h; further: on the % scale 0 is the no-effect control and ±100 the full control effect; nearly all actives have a fitted effect of over 20% in size
[18] = qHTS assay to identify small molecule antagonists of the estrogen receptor alpha (ER-alpha) signaling pathway using the BG1 cell line (AID 743080; calls by dose curve; further: nearly all actives have a fitted effect of over 25% in size; further: potency means the concentration at half of the fitted maximal effect)
How it was run: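 Antagonist mode: compounds in DMSO were pinned onto BG1-Luc-4E2 cells alongside 17beta-estradiol agonist, incubated 21.5 h, and ERE-driven luciferase measured with ONE-Glo. Cytotoxicity was multiplexed using CellTiter-Fluor fluorescence.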

[19] = molecular target: Androgen receptor (Homo sapiens) (UniProt P10275); experiment: qHTS assay to identify small molecule antagonists of the androgen receptor (AR) signaling pathway (AID 743035; active means well fitted inhibition curve with a large enough effect in the signal ratio in the repeat runs, not every such curve was filed as active; inconclusive means weak or mixed curves, or effect the other way; inactive means no such curve, though single readings can be large or run the other way; the % refers to the signal ratio; further: potency means the concentration at half of the fitted maximal effect)
How it was run: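 Cell line: GeneBLAzer AR-UAS-bla GripTite (HEK293). Stimulus: R1881 added after compound. Exposure: 16 h, 37C, 5% CO2. Readout: LiveBLAzer B/G FRET fluorescence after 2 h at room temperature.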

Androgen receptor (Homo sapiens), sequence (P10275 whole entry, looked up): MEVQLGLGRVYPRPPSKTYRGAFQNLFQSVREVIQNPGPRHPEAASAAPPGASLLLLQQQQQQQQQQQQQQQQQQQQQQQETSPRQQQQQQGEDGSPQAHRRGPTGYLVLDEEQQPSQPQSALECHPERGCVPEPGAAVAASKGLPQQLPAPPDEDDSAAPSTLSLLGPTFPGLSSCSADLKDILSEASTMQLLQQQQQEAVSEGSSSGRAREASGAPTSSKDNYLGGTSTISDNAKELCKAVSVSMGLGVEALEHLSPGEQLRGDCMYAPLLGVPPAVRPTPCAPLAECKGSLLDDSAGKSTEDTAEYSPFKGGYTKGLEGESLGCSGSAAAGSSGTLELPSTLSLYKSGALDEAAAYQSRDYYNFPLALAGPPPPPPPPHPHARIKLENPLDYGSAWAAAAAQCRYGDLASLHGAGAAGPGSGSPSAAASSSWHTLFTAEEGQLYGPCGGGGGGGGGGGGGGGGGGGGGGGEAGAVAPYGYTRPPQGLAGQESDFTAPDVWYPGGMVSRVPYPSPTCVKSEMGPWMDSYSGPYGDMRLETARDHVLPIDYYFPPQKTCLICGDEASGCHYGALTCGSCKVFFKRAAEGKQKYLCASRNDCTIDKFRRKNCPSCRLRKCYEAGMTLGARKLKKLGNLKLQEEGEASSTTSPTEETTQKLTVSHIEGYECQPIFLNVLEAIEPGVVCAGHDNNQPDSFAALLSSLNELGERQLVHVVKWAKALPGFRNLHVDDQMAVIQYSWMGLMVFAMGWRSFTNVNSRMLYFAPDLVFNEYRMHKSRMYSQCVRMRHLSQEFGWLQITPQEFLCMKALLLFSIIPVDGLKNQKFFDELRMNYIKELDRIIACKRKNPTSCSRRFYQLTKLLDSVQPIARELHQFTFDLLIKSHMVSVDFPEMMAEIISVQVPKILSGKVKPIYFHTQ
Estrogen receptor (Homo sapiens), sequence (P03372 whole entry, looked up): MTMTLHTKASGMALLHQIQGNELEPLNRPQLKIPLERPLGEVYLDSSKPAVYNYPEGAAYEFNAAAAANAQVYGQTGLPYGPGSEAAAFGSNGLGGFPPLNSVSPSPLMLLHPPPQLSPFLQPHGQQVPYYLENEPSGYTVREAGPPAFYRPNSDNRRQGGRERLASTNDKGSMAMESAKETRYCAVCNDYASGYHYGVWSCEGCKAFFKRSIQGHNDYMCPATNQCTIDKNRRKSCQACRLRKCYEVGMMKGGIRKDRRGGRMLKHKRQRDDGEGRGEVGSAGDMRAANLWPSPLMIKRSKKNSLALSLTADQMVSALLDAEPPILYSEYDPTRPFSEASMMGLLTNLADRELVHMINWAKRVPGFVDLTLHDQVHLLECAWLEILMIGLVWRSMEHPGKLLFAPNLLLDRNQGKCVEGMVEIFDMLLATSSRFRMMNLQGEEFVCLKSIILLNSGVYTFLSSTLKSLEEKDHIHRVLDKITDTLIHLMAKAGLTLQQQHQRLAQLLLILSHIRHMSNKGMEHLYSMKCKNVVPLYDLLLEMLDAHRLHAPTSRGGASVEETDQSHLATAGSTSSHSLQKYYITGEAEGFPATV
Aromatase (Homo sapiens), sequence (P11511 whole entry, looked up): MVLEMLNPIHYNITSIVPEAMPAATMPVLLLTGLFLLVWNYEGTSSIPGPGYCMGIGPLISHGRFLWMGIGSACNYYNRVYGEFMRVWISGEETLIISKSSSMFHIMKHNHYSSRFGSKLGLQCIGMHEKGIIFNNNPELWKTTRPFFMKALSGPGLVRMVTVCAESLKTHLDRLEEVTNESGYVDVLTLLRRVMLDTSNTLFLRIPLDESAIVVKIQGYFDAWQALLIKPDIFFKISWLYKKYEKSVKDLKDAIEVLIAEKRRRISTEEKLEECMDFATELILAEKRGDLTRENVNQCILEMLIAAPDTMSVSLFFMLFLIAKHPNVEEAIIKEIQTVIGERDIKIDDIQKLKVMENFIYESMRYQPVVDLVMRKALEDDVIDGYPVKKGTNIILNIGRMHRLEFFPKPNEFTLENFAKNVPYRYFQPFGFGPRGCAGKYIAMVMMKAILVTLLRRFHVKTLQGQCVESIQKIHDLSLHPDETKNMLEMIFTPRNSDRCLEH

[O-][n+]1ccccc1SSc1cccc[n+]1[O-]
active: Potency [2] 0.0596 µM | Potency [3] 0.0668 µM | Potency [4] 0.0841 µM | Potency [5] 0.169 µM | Potency [7] 1.19 µM | Potency [8] 0.266 µM | Potency [9] 0.211 µM | Potency [12] 0.15 µM
inactive: Potency [1] | Potency [6] | Potency [10] | Potency [11]

CC(=O)S[C@@H]1CC2=CC(=O)CC[C@]2(C)[C@H]2CC[C@@]3(C)[C@@H](CC[C@@]34CCC(=O)O4)[C@H]12
inactive: Potency [5] | Potency [13] | Potency [14] | Potency [16] | Potency [10] | activation ([17]; at 70.3 µM (top of the series)) 7.41% and -17.9% | Potency [11]
active: Potency [1] 49 µM | Potency [2] 7.5 µM and 6.11 µM | Potency [3] 9.44 µM and 6.11 µM | Potency [4] 8.41 µM and 6.11 µM | Potency [8] 27.3 µM | Potency [9] 26.6 µM and 27.3 µM | Potency [15] 12.3 µM [inconclusive] | Potency [12] 26.6 µM and 27.3 µM
inactive and 48.6 µM (active): Potency [18]

COc1ccc(C(=O)/C(Br)=C\C(=O)O)cc1
inactive and 3.86 µM (active): Potency [2]
inactive: Potency [1] | Potency [5] | Potency [6] | Potency [14] | Potency [16] | Potency [10] | activation ([17]; at 70.3 µM (top of the series)) 0.472% | Potency [11]
inactive and 6.11 µM (active): Potency [3]
active: Potency [4] 6.11 µM | Potency [7] 23.7 µM and 30.6 µM | Potency [8] 21.7 µM | Potency [12] 48.6 µM

C[C@@H](NCCCc1cccc(C(F)(F)F)c1)c1cccc2ccccc12
active: Potency [1] 13.4 µM | Potency [2] 5.31 µM | Potency [3] 5.96 µM | Potency [4] 5.96 µM | Potency [5] 19 µM | Potency [8] 7.5 µM | Potency [9] 8.41 µM | Potency [16] 23.9 µM | Potency [12] 13.3 µM
inactive: Potency [6] | Potency [13]

Oc1cc2ccccc2c2ccccc12
active: Potency [1] 17.4 µM | Potency [2] 1.22 µM | Potency [3] 1.72 µM | Potency [4] 1.09 µM | Potency [5] 9.77 µM | Potency [13] 27.3 µM | Potency [7] 13.7 µM | Potency [8] 10.9 µM | Potency [9] 10.9 µM | Potency [16] 11 µM | Potency [10] 24.5 µM [fluorescent] | Potency [12] 6.86 µM
inactive: Potency [6]

COc1cccc2c1C(=O)c1c(O)c3c(c(O)c1C2=O)C[C@@](O)(C(=O)CO)C[C@@H]3O[C@H]1C[C@H](N)[C@H](O[C@@H]2CCCCO2)[C@H](C)O1
active: Potency [1] 21.3 µM | Potency [2] 0.188 µM | Potency [3] 0.237 µM | Potency [4] 0.0298 µM | Potency [19] 8.49 µM | Potency [7] 4.22 µM | Potency [8] 1.68 µM | Potency [9] 0.841 µM | Potency [10] 4.25 µM [activator] | Potency [11] 9.44 µM
inactive: Potency [5] | Potency [6] | Potency [16] | Potency [12]

CCCCCCCCCCCCCCCCCC[N+](C)(C)Cc1ccccc1
active: Potency [1] 19.7 µM | Potency [2] 0.978 µM | Potency [3] 0.777 µM | Potency [4] 0.871 µM | Potency [5] 19.7 µM | Potency [13] 17.4 µM | Potency [7] 12.3 µM | Potency [8] 11 µM | Potency [9] 7.77 µM | Potency [16] 22.1 µM | Potency [12] 21.9 µM
inactive: Potency [14]

N#CSc1ccc(N)c([N+](=O)[O-])c1
inactive: Potency [6] | Potency [14] | Potency [16] | Potency [10] | activation ([17]; at 95 µM (top of the series)) -0.741%
active: Potency [1] 55.3 µM | Potency [2] 12.3 µM | Potency [3] 6.9 µM | Potency [4] 9.75 µM | Potency [5] 24.7 µM | Potency [19] 43.9 µM | Potency [13] 61.5 µM | Potency [7] 61.5 µM | Potency [8] 54.8 µM | Potency [15] 27.7 µM [inconclusive] | Potency [11] 54.8 µM | Potency [12] 27.5 µM

CCc1cc(Cc2cc(CC)cc(C(C)(C)C)c2O)c(O)c(C(C)(C)C)c1
active: Potency [1] 11 µM | Potency [2] 21.7 µM | Potency [3] 19.3 µM | Potency [4] 15.4 µM | Potency [5] 24.5 µM | Potency [19] 13.8 µM | Potency [8] 7.7 µM | Potency [9] 6.11 µM | Potency [16] 15.5 µM | Potency [11] 68.6 µM | Potency [12] 30.6 µM
inactive: Potency [13] | Potency [14]

CCC(C)Nc1ccc(NC(C)CC)cc1 (configuration not stated)
active: Potency [1] 44.5 µM | Potency [2] 12.4 µM | Potency [3] 5.55 µM | Potency [4] 6.99 µM | Potency [5] 12.5 µM | Potency [19] 8.88 µM | Potency [13] 19.7 µM | Potency [7] 8.8 µM | Potency [8] 14 µM | Potency [9] 14 µM | Potency [15] 22.3 µM [inconclusive] | Potency [16] 25 µM | Potency [11] 24.8 µM | Potency [12] 3.93 µM
inactive: Potency [14]

CCCCC(CC)CN=C(N)NC(N)=NCCCCCCN=C(N)NC(N)=NCC(CC)CCCC (configuration not stated)
active: Potency [1] 19 µM | Potency [2] 8.41 µM | Potency [3] 11.9 µM | Potency [4] 10.6 µM | Potency [5] 13.4 µM | Potency [13] 26.6 µM | Potency [7] 16.8 µM | Potency [8] 7.5 µM | Potency [9] 6.68 µM | Potency [16] 10.7 µM | Potency [12] 18.8 µM
inactive: Potency [6]

CC(C)(C)c1ccc(C(=O)O)cc1
inactive: Potency [1] | Potency [2] | Potency [3] | Potency [4] | Potency [5] | Potency [13] | Potency [8] | Potency [9] | Potency [14] | Potency [16] | Potency [11] | Potency [12]

S=c1[nH]c2ccccc2s1
inactive and 6.16 µM (active): Potency [16]
active: Potency [2] 29.8 µM and 61.1 µM | Potency [3] 29.8 µM and 66.6 µM | Potency [4] 29.8 µM and 64 µM
inactive: Potency [1] | Potency [5] | Potency [13] | Potency [8] | Potency [9] | Potency [14] | Potency [12]

— PubChem BioAssay (Tox21)
